Drawing on publication PMC7862700, “An all-to-all approach to the identification of sequence-specific readers for epigenetic DNA modifications on cytosine”, this text covers binding signal for one sequence.

What all share (assay): DAPPL (digital affinity profiling via proximity ligation, sequencing); 10 mM Tris-HCl pH 7.5, 50 mM NaCl, 1 mM DTT, 4% glycerol, room temperature, 30 min; GST-TFs on glutathione beads, 16-mer random dsDNA library, 0.1% formaldehyde crosslink after washing; high values mean tight binding
The target of one assay is T1, FEV (Homo sapiens, UniProt Q99581 1-238).
T1 sequence: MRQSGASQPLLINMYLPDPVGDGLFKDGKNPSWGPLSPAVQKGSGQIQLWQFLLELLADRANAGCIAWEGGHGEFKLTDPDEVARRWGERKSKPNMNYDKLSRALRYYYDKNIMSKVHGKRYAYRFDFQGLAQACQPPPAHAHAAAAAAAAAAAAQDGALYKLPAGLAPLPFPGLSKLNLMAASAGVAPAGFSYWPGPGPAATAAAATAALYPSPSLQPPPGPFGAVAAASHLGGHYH
The following applies: protein: recombinant; tags: N-terminal GST; dsDNA, one strand shown. In a few lines:
(§1)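 Human transcription factors carrying a GST fusion were produced in yeast, bound to glutathione beads, tagged with DNA barcodes and pooled together with a tag-only sample. Each pool was held with 200 nmole of a random double-stranded 16-mer DNA library in Tris/NaCl/DTT/glycerol buffer for 30 min at room temperature, then washed, crosslinked in 0.1% formaldehyde, proximity-ligated with BsaI/T4 ligase (1 h, 37 °C), PCR-amplified and sequenced on an Illumina NextSeq500. Binding signal is the read frequency of each hexamer for a given factor divided by its frequency in the tag-only sample.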

The target of another assay is ETV5 (Homo sapiens, UniProt P41161 1-510). To be noted: protein: recombinant; tags: N-terminal GST; dsDNA, one strand shown. In a few lines: as §1
In a further assay the target is HSF1 (Homo sapiens, UniProt Q00613 1-529). The following applies: protein: recombinant; tags: N-terminal GST; chain copies: 3; dsDNA, one strand shown. In a few lines:
as §1

Another assay has as its target T2, SPIC (Homo sapiens, UniProt Q8N5J4 1-248).
T2 sequence: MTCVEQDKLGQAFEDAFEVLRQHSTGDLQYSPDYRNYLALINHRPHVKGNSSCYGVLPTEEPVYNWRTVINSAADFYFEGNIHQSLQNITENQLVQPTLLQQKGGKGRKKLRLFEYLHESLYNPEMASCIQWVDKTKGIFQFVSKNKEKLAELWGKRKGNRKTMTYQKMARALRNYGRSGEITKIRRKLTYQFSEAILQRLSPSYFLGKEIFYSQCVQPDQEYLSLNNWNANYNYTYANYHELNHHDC
To be noted: protein: recombinant; tags: N-terminal GST; dsDNA, one strand shown. In a few lines: as §1

The target of a further assay is ELF4 (Homo sapiens, UniProt Q99607 1-663). The following applies: protein: recombinant; tags: N-terminal GST; dsDNA, one strand shown. In a few lines: as §1
The target of the next assay is T3, ELK4 (Homo sapiens, UniProt P28324-2 1-405).
T3 sequence: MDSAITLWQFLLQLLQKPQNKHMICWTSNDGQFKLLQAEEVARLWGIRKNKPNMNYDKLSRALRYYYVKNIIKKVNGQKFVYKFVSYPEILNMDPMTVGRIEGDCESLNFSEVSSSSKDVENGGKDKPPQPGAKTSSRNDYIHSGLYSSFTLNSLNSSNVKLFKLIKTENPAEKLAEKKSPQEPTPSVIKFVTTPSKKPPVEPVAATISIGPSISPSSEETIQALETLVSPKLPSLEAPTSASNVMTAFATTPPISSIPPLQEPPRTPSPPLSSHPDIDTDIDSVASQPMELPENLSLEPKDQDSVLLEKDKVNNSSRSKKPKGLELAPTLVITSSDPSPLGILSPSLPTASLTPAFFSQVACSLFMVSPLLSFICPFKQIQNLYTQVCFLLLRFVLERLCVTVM
The following applies: protein: recombinant; tags: N-terminal GST; dsDNA, one strand shown. In a few lines: as §1

The target of another assay is T4, ETV2 (Homo sapiens, UniProt O00321 1-342).
T4 sequence: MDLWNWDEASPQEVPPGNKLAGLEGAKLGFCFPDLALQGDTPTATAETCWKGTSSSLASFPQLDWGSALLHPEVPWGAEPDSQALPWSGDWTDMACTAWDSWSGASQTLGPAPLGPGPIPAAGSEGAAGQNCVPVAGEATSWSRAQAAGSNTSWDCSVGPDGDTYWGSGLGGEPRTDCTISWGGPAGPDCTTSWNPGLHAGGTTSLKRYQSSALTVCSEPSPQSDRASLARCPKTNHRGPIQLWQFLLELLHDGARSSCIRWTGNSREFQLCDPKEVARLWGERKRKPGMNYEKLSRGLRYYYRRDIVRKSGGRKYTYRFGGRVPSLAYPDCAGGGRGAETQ
To be noted: protein: recombinant; tags: N-terminal GST; dsDNA, one strand shown. In a few lines:
as §1

The target in the next assay is T5, ELF3 (Homo sapiens, UniProt P78545 1-371).
T5 sequence: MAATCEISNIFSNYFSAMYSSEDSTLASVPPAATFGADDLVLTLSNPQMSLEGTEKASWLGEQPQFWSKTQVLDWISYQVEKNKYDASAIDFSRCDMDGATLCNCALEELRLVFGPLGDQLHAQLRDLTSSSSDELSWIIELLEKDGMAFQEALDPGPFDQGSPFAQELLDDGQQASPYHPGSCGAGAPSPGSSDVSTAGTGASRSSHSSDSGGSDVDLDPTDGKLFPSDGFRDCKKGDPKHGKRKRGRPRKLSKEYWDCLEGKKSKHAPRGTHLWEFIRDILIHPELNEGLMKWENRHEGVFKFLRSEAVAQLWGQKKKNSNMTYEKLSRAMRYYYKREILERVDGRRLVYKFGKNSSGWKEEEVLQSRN
The following applies: protein: recombinant; tags: N-terminal GST; dsDNA, one strand shown. In a few lines: as §1

For another assay, the target named is CRX (Homo sapiens, UniProt O43186 1-299). To be noted: protein: recombinant; tags: N-terminal GST; dsDNA, one strand shown. In a few lines:
as §1

Another assay addresses ETV1 (Homo sapiens, UniProt P50549 1-477). To be noted: protein: recombinant; tags: N-terminal GST; dsDNA, one strand shown. In a few lines:
as §1

A further assay deals with T6, ERF (Homo sapiens, UniProt P50548 1-548).
T6 sequence: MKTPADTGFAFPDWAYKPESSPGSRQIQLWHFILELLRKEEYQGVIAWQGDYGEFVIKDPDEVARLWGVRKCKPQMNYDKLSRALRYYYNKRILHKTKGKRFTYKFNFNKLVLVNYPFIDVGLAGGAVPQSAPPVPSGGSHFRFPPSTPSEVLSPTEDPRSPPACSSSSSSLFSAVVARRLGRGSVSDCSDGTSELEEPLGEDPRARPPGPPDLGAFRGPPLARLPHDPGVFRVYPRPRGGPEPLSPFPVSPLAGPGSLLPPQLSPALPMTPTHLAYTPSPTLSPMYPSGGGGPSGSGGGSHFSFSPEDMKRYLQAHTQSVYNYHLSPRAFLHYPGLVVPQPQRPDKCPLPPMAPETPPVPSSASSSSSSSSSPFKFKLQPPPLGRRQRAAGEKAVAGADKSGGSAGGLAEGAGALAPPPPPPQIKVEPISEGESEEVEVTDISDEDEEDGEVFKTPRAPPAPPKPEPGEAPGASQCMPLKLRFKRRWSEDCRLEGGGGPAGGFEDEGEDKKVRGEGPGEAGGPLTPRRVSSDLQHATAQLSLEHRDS
The following applies: protein: recombinant; tags: N-terminal GST; dsDNA, one strand shown. In a few lines:
as §1

For another assay, the target named is T7, ETV3L (Homo sapiens, UniProt Q6ZN32 1-361).
T7 sequence: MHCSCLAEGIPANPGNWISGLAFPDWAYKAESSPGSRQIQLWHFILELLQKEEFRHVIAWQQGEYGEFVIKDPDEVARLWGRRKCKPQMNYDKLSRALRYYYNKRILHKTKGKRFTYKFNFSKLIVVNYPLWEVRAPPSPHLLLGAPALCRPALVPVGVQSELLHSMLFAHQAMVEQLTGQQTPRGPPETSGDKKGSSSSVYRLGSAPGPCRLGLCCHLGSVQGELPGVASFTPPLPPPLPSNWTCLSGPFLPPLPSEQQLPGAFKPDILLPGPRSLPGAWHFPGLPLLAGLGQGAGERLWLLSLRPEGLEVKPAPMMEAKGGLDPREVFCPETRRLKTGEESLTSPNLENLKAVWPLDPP
To be noted: protein: recombinant; tags: N-terminal GST; dsDNA, one strand shown. In a few lines:
as §1

For the next assay, the target named is T8, ETS2 (Homo sapiens, UniProt P15036 1-469).
T8 sequence: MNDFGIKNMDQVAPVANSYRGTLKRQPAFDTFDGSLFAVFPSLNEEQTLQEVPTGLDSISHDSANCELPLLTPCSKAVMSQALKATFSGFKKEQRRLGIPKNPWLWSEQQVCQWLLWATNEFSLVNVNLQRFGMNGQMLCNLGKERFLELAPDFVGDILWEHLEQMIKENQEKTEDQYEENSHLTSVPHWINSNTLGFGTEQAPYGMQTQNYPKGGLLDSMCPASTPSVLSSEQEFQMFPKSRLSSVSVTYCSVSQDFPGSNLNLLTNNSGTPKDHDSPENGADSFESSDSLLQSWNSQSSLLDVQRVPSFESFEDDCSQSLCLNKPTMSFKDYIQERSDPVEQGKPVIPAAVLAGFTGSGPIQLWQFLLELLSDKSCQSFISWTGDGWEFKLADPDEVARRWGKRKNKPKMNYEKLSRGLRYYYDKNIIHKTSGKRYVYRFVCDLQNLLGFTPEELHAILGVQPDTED
The following applies: protein: recombinant; tags: N-terminal GST; dsDNA, one strand shown. In a few lines:
as §1

The target in another assay is T9, SPDEF (Homo sapiens, UniProt O95238 1-335).
T9 sequence: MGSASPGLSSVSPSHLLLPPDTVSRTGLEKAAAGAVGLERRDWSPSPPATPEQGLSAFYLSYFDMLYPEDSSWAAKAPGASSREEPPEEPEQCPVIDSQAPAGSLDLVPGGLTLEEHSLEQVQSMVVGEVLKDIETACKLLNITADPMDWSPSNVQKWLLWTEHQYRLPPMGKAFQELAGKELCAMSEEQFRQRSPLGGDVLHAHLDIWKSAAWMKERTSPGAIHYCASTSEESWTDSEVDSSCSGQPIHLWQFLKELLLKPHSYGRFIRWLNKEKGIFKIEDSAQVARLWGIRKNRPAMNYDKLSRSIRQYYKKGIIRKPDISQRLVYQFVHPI
The following applies: protein: recombinant; tags: N-terminal GST; dsDNA, one strand shown. In a few lines: as §1

The target in another assay is T10, ETV7 (Homo sapiens, UniProt Q9Y603 1-341).
T10 sequence: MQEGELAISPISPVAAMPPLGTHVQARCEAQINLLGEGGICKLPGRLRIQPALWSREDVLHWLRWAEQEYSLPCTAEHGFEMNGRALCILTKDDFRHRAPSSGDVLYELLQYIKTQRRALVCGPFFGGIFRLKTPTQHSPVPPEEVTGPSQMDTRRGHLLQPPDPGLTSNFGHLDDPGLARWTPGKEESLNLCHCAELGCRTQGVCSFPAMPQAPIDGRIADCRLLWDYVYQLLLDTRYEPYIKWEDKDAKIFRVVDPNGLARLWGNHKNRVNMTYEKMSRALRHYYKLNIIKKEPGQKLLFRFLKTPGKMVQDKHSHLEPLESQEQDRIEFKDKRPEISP
To be noted: protein: recombinant; tags: N-terminal GST; dsDNA, one strand shown. In a few lines: as §1

The next assay has as its target T11, ELF5 (Homo sapiens, UniProt Q9UKW6-2 1-255).
T11 sequence: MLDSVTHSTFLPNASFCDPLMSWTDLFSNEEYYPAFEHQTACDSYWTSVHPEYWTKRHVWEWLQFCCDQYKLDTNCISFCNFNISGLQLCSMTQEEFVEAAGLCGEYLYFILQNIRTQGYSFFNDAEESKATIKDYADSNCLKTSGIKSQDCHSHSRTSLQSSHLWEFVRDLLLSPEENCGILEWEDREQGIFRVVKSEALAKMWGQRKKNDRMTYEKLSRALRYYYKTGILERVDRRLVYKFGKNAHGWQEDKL
To be noted: protein: recombinant; tags: N-terminal GST; dsDNA, one strand shown. In a few lines:
as §1

A further assay deals with T12, ETV3 (Homo sapiens, UniProt P41162-2 1-143).
T12 sequence: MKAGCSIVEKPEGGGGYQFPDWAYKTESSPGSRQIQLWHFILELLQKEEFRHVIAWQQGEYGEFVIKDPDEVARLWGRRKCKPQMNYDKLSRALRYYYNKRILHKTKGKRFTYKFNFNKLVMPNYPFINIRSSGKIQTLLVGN
The following applies: protein: recombinant; tags: N-terminal GST; dsDNA, one strand shown. In a few lines:
as §1

A further assay concerns the target ETV6 (Homo sapiens, UniProt P41212 1-452). To be noted: protein: recombinant; tags: N-terminal GST; dsDNA, one strand shown. In a few lines:
as §1

ELF4, sequence (Q99607 whole entry): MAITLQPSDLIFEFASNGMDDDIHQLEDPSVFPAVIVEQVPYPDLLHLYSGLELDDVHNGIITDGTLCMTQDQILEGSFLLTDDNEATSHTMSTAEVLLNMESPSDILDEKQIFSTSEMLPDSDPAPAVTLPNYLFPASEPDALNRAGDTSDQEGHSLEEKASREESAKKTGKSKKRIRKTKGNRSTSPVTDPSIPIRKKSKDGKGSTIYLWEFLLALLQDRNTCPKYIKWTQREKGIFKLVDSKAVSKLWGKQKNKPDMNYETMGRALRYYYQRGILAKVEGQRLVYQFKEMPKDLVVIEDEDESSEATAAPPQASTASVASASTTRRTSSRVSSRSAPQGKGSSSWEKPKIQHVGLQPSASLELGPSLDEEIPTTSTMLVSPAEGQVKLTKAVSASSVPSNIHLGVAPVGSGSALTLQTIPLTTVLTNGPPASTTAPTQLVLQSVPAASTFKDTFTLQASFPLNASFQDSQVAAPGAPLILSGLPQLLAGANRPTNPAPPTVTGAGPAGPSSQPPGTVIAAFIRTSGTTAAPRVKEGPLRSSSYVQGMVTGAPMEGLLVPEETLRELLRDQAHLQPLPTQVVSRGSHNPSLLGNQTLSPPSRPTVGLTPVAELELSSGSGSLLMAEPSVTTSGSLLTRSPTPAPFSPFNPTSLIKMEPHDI
HSF1, sequence (Q00613 whole entry): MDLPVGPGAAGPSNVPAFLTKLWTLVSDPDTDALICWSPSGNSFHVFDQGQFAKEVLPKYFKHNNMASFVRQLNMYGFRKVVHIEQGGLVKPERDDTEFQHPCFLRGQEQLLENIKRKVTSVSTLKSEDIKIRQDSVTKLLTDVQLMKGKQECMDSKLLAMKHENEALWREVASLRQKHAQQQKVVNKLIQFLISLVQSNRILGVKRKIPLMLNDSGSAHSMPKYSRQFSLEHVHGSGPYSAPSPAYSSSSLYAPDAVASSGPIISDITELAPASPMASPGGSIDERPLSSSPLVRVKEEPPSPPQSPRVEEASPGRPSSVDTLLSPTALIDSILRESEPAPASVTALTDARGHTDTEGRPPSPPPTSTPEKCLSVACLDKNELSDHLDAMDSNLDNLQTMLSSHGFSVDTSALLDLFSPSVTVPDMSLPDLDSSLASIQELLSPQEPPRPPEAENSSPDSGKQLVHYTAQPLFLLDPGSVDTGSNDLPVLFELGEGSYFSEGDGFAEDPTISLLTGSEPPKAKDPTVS
ETV5, sequence (P41161 whole entry): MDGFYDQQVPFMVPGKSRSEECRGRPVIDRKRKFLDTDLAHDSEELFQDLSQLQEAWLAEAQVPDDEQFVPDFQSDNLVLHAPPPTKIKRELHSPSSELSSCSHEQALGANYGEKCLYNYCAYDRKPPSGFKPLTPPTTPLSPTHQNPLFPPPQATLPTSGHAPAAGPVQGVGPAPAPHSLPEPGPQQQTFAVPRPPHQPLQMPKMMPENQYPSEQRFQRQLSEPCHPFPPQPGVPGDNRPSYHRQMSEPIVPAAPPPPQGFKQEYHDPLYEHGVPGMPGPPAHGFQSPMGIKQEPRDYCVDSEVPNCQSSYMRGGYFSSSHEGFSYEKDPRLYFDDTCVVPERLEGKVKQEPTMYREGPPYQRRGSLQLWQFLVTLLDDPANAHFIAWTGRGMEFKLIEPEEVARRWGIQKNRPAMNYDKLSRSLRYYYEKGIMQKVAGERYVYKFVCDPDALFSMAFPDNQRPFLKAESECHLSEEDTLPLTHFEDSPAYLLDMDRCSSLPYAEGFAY
CRX, sequence (O43186 whole entry): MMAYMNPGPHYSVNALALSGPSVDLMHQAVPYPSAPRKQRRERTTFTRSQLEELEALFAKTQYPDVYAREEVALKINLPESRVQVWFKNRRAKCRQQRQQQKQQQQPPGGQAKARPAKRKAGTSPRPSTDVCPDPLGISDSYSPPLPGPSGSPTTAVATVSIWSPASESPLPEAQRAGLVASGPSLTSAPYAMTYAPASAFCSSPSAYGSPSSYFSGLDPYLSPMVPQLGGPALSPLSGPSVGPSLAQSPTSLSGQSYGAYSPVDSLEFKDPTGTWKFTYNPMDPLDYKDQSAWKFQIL
ETV6, sequence (P41212 whole entry): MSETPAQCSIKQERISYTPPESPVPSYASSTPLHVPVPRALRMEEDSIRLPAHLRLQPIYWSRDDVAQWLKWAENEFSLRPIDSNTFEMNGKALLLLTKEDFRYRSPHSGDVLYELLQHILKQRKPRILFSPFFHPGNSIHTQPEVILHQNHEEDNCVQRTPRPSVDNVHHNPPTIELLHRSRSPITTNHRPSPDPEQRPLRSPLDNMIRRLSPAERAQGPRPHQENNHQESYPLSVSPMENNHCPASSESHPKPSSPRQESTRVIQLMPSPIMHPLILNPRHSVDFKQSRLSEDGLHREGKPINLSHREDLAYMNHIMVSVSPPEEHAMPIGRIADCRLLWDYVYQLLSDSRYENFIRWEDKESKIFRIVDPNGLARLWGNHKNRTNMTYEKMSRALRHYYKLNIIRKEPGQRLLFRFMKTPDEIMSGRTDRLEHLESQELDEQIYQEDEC
ETV1, sequence (P50549 whole entry): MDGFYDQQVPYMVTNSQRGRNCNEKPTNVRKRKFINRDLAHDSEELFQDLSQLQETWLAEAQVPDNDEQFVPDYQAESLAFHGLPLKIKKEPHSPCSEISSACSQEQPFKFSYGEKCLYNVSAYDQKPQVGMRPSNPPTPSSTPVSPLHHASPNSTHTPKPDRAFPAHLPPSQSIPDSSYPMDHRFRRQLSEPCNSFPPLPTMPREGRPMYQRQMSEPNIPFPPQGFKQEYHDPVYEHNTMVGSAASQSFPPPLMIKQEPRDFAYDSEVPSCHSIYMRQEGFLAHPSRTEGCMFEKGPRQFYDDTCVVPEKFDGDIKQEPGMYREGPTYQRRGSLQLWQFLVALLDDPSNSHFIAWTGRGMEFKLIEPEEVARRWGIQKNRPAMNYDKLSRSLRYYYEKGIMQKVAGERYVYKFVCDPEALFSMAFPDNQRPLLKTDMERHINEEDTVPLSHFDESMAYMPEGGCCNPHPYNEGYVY

Regarding TTCGAC, the binding signal with FEV was 1.5 fold enrichment (6-mer frequency, TF over GST control); with ETV5, 1.46 fold enrichment (6-mer frequency, TF over GST control); with HSF1, 1.75 fold enrichment (6-mer frequency, TF over GST control); with SPIC it was 1.35 fold enrichment (6-mer frequency, TF over GST control); with ELF4, 1.63 fold enrichment (6-mer frequency, TF over GST control); in the assay with ELK4, 1.43 fold enrichment (6-mer frequency, TF over GST control). The binding signal was 1.35 fold enrichment (6-mer frequency, TF over GST control) with ETV2; 1.46 fold enrichment (6-mer frequency, TF over GST control) with ELF3; 1.44 fold enrichment (6-mer frequency, TF over GST control) in the assay with CRX; 1.44 fold enrichment (6-mer frequency, TF over GST control) with ETV1; 1.43 fold enrichment (6-mer frequency, TF over GST control) in the assay with ERF; 1.39 fold enrichment (6-mer frequency, TF over GST control) with ETV3L. Also, the binding signal was 1.42 fold enrichment (6-mer frequency, TF over GST control) with ETS2; 1.36 fold enrichment (6-mer frequency, TF over GST control) with SPDEF; 1.37 fold enrichment (6-mer frequency, TF over GST control) with ETV7; 1.36 fold enrichment (6-mer frequency, TF over GST control) with ELF5; 1.45 fold enrichment (6-mer frequency, TF over GST control) with ETV3; 1.3 fold enrichment (6-mer frequency, TF over GST control) with ETV6.
